Screening data: PubChem, National Center for Advancing Translational Sciences (NCATS)
Pf growth 96h – P. falciparum growth inhibition at 96 hours. Potency, µM (series often up to 28.7 µM), inactives show at the top dose activity change, negative = inhibition, actives largely listed as inhibitors. P. falciparum luciferase reporter growth, 96 h. 320,000 compounds, 6.9% hits; note: potency is the fitted concentration of half-maximal effect; % is set by controls: 0 for no effect and ±100 for the full control effect
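Two-generation exposure (96 h) targets delayed-death phenotype. Reporter parasites carrying integrated firefly luciferase, in red cells at 2% hematocrit and 0.05% parasitemia final, kept at 37 C, 5% CO2; luminescence loss indicates inhibition.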
NS1 function inh – blocks influenza NS1 protein function; Potency, µM (top dose mostly 46.1 µM), for the others: top-dose activity, positive = more growth; 270,000 compounds, 0.4% hits; AID 2326; calls by dose curve; note: potency is the fitted concentration of half-maximal effect; actives are rising curves; nearly all actives have a fitted effect of over 50% in size
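In this qHTS, NS1 from influenza A is expressed in budding yeast, where it slows growth. Cells are switched from glucose to 2% galactose medium (pH 6.0, -URA), treated with compound, and growth recovery is read at OD600.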
Shiga toxin inh – blocks Shiga toxin action in Vero cells; Vero cells, Shiga toxin protein synthesis inhibition reporter; 290,000 compounds, 9.2% hits; inhibition, % at 38.7 µM; AID 2315; in the data active = inhibition mostly above about 28%, no sharp cut-off; inactive = mostly below about 43%; note: 0% is about no effect
Pf growth 48h – P. falciparum growth inhibition at 48 hours (one generation); Potency, µM (highest dose often 28.7 µM), without a hit: top-dose activity change, negative = inhibition, usual class: inhibitors; 310,000 compounds, 5.9% hits; P. falciparum luciferase growth in erythrocytes, 48 h; note: potency is the fitted concentration of half-maximal effect; % is set by controls: 0 for no effect and ±100 for the full control effect
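Read-out is firefly luciferase luminescence from an integrated reporter in P. falciparum, so falling signal marks reduced parasite growth. Infected erythrocytes were at 2% hematocrit and 0.1% parasitemia (final) in Albumax-supplemented RPMI 1640.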
Sm TGR inh – blocks Schistosoma mansoni thioredoxin glutathione reductase; Potency, µM (series often up to 114 µM), without a hit: at the highest dose activity change, negative = inhibition, hits mostly inhibitors; 360,000 compounds, 3% hits; purified TGR, DTNB reduction, TNB absorbance 405 nm; Q962Y6; note: potency is the fitted concentration of half-maximal effect; % is set by controls: 0 for no effect and ±100 for the full control effect; nearly all actives have a fitted effect of over 60% in size
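Kinetic colorimetric format: TGR-catalysed, NADPH-driven DTNB reduction monitored via TNB absorbance. Enzyme dispensed at 20 nM; compound exposure 15 min at room temperature before reaction start.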
Cycloheximide cs – counter-screen hit for Shiga toxin inhibitors, cycloheximide; cell reporter, cycloheximide protein synthesis inhibition counterscreen; max response, %; 300,000 compounds, 12% hits; in the data active = max response mostly above about 13%, no sharp cut-off; inactive = mostly below about 14%; note: read at 38.3 µM for the half of the compounds with a filed dose; 0% is about no effect
Active calls of the source: *; u = inconclusive; x = not tested or not shown; ! = a repeat was not active. Compounds with a hit are over-represented: about 21% of the library has one in this group of screens. Unless noted, calls come from the whole dose curve; as a rule, active = well fitted curve in the direction sought with a large enough effect; inconclusive = small, poorly fitted or top-dose-only effect, or another doubt; inactive = no such curve, though single readings can be large; an effect the other way counts as inactive or inconclusive.

SMILES	Pf growth 96h	NS1 function inh	Shiga toxin inh	Pf growth 48h	Sm TGR inh	Cycloheximide cs
COc1ccc2c(c1)c1c(C)c3cnccc3c(C)c1n2CCCN	x	0%	x	x	x	x
CC(=O)c1ccc(NC(=O)CCc2nnc3ccc(N4CCC5(CC4)OCCO5)nn23)cc1	-14%	2%	82*	9%	-9%	47*
CCCN1CCC(N(CCc2ccccc2)Cc2ccccc2)CC1	12µM*	8%	18	u	5%	-1
CC(=O)c1ccc(NC(=O)Nc2ccc(S(=O)(=O)N3CCCC3)cc2)cc1	u	7%	24	u	-15%	13
CCC(Sc1nc2ccncc2[nH]1)C(=O)Nc1ccc(C)c(Cl)c1 (stereo not given)	54%	11%	0	11%	11%	-2
C=CCN1C(=O)C(C)NC1=S (stereo not given)	6%	5%	7	25%	10%	-1
CCC(C)[C@H]1CNCCN1CCc1cccc2ccccc12 (stereo not given in full)	u	x	x	u	-24%	x
CC(C)CC(=O)Nc1cc2c3c(c1)C(C)C(=O)N3CCC2 (stereo not given)	23%	0%	-10	5%	-5%	19
Cc1ccc(C(=O)O/N=C(\N)c2cccnc2)cc1[N+](=O)[O-]	-15%	-8%	18*	-9%	u	78*
Cc1sc(NC(=O)c2ccc(=O)n(C)n2)nc1-c1ccccc1	118%	x	42	52%	4%	32*
O=S(=O)(CCSc1nc2ccccc2o1)c1nc2ccccc2s1	u	0%	-13	13µM*	0.71µM*	-3
COCCN(C(=O)c1ccccc1F)c1nnc(-c2ccc(OC)cc2)s1	u	-9%	46*	-23%	3%	32*
CC(C)C[C@H](NC(=O)N1CCn2c1nc1ccccc12)C(=O)NC1CCCCC1	12%	-4%	3	0%	6%	-1
Cc1cccc(/C=N/NC(=O)c2ccccc2OCc2cccc(Br)c2)n1	u	-20%	12	15µM*	2%	1
CN(CC(=O)Nc1ccccc1Cl)C(=O)c1ccc(-c2cccc(C(F)(F)F)c2)o1	0.41µM*	x	x	2.1µM*	u	x
CN(Cc1cccs1)C(=O)Cc1csc(-c2ccccc2)n1	47%	x	69*	101%	6%	47*
CCOc1cc(/C=C(\C#N)C(=O)Nc2cccc(C(=O)O)c2)cc(Br)c1OC(=O)c1ccc(OC)cc1	34%	-1%	31*	0%	-20%	11
C=CCNC(=S)Nc1ccc(Br)cc1F	89%	-3%	1	35%	-29%	19
CCc1ccccc1NC(=O)Nc1nnc(N(CC)c2ccccc2)s1	x	x	x	x	1%	x
COC(=O)C(Cc1ccccc1)NS(=O)(=O)c1cc(Br)ccc1Br (stereo not given)	x	x	-5	x	x	8
Cc1ncoc1C(=O)NC1CC(C)(C)Cc2c1cnn2-c1ccc(F)cc1 (stereo not given)	-15%	9%	10	-25%	-3%	3
C[C@@H]1C=C(C(=O)N2CCOCC2)O[C@H](OCc2ccc(CO)cc2)C1	63%	0%	-21	-4%	-7%	6
COc1cccc(-c2c(-c3cc(OC)cc(OC)c3)n(C)c3ccc(-c4ccc5[nH]ccc5c4)cc23)c1	u	x	x	5.9µM*	-5%	x
CC(=O)c1cccc(NC(=O)c2cc3sc(Cl)cc3n2C)c1	x	x	x	x	6%	x
O=C(N/N=C/c1cc(Br)ccc1OC(=O)c1ccc(Br)cc1)c1ccncc1	15%	-1%	57	1.7µM*	0%	-2
O=C(Nc1cc(Br)ccc1O)c1cnn2c(C(F)F)cc(C3CC3)nc12	-23%	-1%	-1	4.1µM*	0%	-2
Cc1ccc(O)c(-c2cc(-c3ccccc3F)[nH]n2)c1	x	1%	104*	u	1%	35*
COc1ccc(OC(=O)c2cn(C)nc2C(F)(F)F)cc1	x	-5%	26	-8%	-2%	14
CC1CN(S(=O)(=O)c2csc(C(=O)Nc3ccccc3)c2)CC(C)O1 (stereo not given)	33%	8%	4	0%	4%	-1
Cc1ccc(C(=O)C[n+]2ccccc2C)cc1[N+](=O)[O-]	u	-3%	-4	22%	2%	-2
